# Reference: PubChem BioAssay (NCATS)
# Inconclusive results are not listed. Where a call stands in place of a potency, no number is given. Active and inactive are the calls of the source. Calls come from the whole dose curve; as a rule, active = well fitted inhibition curve with a large enough effect; inconclusive = small, poorly fitted or top-dose-only effect; inactive = flat fitted curve, though single readings scatter.
# Biological target: Glutathione peroxidase 1 (Homo sapiens) (UniProt P07203)
# Sequence (P07203 whole entry, looked up): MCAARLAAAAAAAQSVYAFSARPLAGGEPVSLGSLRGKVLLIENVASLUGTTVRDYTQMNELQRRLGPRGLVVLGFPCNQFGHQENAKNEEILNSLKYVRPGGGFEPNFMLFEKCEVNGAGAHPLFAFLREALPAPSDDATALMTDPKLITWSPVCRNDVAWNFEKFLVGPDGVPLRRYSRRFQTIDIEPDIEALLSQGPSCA
# Test: Primary qHTS Assay for Inhibitors of Recombinant Selenoprotein Glutathione Peroxidase 1 (GPX1) (AID 1845191); note: nearly all actives have a fitted effect of over 65% in size
# Conditions: recombinant GPX1, GR-coupled NADPH fluorescence, 15 min; series mostly up to 48.8 µM
# Source text: Assay Provider: Elias S.J. Arner MD PhD.
# Department of Medical Biochemistry and Biophysics
# Karolinska Institutet, Solna, Stockholm, Sweden
# Selenoprotein glutathione peroxidases (GPX), like the ubiquitously expressed GPX1 and the ferroptosis modulator GPX4, enact their antioxidant activities by reducing hydroperoxides using glutathione. […] GPX1 and GPX4 inhibitors have thus shown promise as anti-cancer agents. Existing inhibitors are often promiscuous, or modulate GPX activity only indirectly, so novel direct inhibitors identified through screening against GPX1 and GPX4 could be valuable. Here, we developed optimized glutathione reductase (GR)-coupled GPX assays for the biochemical high-throughput screen (HTS) of almost 12,000 compounds with known mechanisms of action. Initial hits were triaged using a GR counter-screen, assessed for isoform specificity using a separate GPX2 assay, and were assessed for general selenocysteine-targeting activity using a thioredoxin reductase (TXNRD1) assay. With this suite of assays, we identified novel GPX1/GPX2- and GPX4-specific inhibitors and can here present a validated pipeline for future discovery research for selenoprotein-targeting agents.
# SEQUENCE No. (e.g., 1, 2, 3, etc.); […] (e.g., Cells, Incubation, Reagent, etc.); VALUE; DESCRIPTION.
# 1; Reagent 1; 3 uL; GPx1 enzyme or no enzyme control in 1536-well, black, solid Greiner assay plate.
# 2; Compound; 25 nL; Kalypsis pin tool (Wako USA) equipped with a 1536-well pin head.
# 3; Incubation; 30 min; room temperature.
# 4; Reagent 2; 1 uL; 10 nM GPX1, 1 mM GSH, 0.5 mM CHP, 0.5 mM NADPH, 100 nM GR, 0.01% BSA substrate
# 5; Detection; Fluorescence; ViewLux microplate reader, excitation 340 nm and emission 450 nm.
# 6; Incubation; 15 min; room temperature.
# 7; Detection; Fluorescence; ViewLux microplate reader, excitation 340 nm and emission 450 nm.
# NOTES (numbers refer to Sequence numbers above)
# 1. 3 uL of 16.66 nM GPX1 and 0.016% BSA in assay buffer (50 mM Tris-HCl, 2 mM EDTA (pH 7.5), 150 mM NaCl) was added to columns 3-48 of 1536-well assay plates using a BioRAPTR Flying Reagent Dispenser (Let's Go Robotics (LGR), Carlsbad, CA). A no-enzyme control (0.01% BSA in TES assay buffer) was added to columns 1-2.
# 2. 25 nL of test compounds and DMSO controls were added to each well with a pin tool (Kalypsys).
# 3. The assay plates were incubated for 30 minutes at room temperature.
# 4. 1 uL of master mix (500 nM glutathione reductase (GR), 5 mM reduced glutathione (GSH), 2.5 mM NADPH in assay buffer) was added. 1 uL of cumene hydroperoxide (CHP) ([2.5 mM] in 50% EtOH) was then added within 5 minutes to initiate the reaction. Final concentrations were: 10 nM GPX1, 1 mM GSH, 0.5 mM CHP, 0.5 mM NADPH, 100 nM GR, 0.01% BSA.
# 5. Initial fluorescence readout (t=0) at 340/450 nm was measured using a ViewLux multimodal detector (PerkinElmer, Waltham, MA).
# 7. Endpoint fluorescence readout (t=15) at 340/450 nm was measured 15 min after room temperature incubation.
row,Compound,Potency
1,CN[C@@H]1C[C@H]2O[C@@](C)([C@@H]1OC)n1c3ccccc3c3c4c(c5c6ccccc6n2c5c31)C(=O)NC4,inactive
2,Cc1ccc(Cn2nc(C(=O)N[C@@H]3C(C)(C)[C@@H]4CC[C@@]3(C)C4)cc2-c2ccc(Cl)c(C)c2)cc1,inactive
3,COC1CC(O[C@H]2CC[C@]3(C)C4CC[C@]5(C)[C@@H](C6=CC(=O)OC6)[C@@H](OC(C)=O)C[C@]5(O)C4CC[C@@H]3C2)OC(C)C1O[C@@H]1O[C@H](CO)[C@@H](O)[C@H](O)[C@H]1O (stereo not given in full),inactive
4,CC(=O)OC[C@]12C[C@H](OC(=O)CC(C)C)C(C)=C[C@H]1O[C@@H]1[C@H](O)[C@@H](OC(C)=O)[C@@]2(C)[C@@]12CO2,inactive
5,COC(=O)[C@@]1(C)C(=O)C=C[C@]2(C)c3c(O)cc(C(C)C)cc3[C@H](O)[C@@H](OC(C)=O)C12 (stereo not given in full),inactive
6,C/C=C(\C)C(=O)O[C@H]1CC2C(=C1C)[C@H]1OC(=O)[C@](C)(O)[C@]1(O)[C@H](OC(=O)CCC)C[C@@]2(C)OC(C)=O (stereo not given in full),inactive
7,O=C1NC(=O)c2c1c1c3ccccc3[nH]c1c1[nH]c3ccccc3c21,inactive
8,CN(Cc1cccc(-c2ccncc2)c1)C(=O)Oc1ccc(-c2ccc(C(N)=O)cc2)cc1,inactive
9,CC(=O)OC[C@]12[C@H](OC(C)=O)C(=O)[C@@H]3[C@@H](O)[C@@]14O[C@@]3(C)COC(=O)c1cccnc1[C@@H](C)[C@H](C)C(=O)O[C@@H]([C@H](OC(C)=O)[C@@H]2OC(C)=O)[C@]4(C)O,inactive
10,C/C=C(\C)C(O)C(C)/C=C(C)/C=C/C/C(C)=C/Cc1nc(OC)c(OC)c(O[C@@H]2O[C@@H](C)[C@H](O)[C@@H](O)[C@H]2O)c1C (stereo not given in full),inactive
11,C=C1[C@@]23C(=O)O[C@H](C)[C@]24O[C@@]2(C(=C)[C@]5(C=CC(=O)OC5(C)C)CC[C@]32C)[C@H](O)[C@@]1(C)OC4=O,inactive
12,CN1C2CCC1CC(OC(=O)N1Cc3ccccc3NC1=O)C2 (stereo not given),inactive
13,CC1(C)C(=O)N(c2ccc(C#N)c(C(F)(F)F)c2)C(=O)N1CCCCO,inactive
14,C[C@]12CC[C@@H](O[C@@H]3O[C@H](CO)[C@@H](O)[C@H](O)[C@H]3O)C[C@@]1(O)CCC1C2CC[C@]2(C)[C@@H](C3=CC(=O)OC3)CC[C@]12O (stereo not given in full),inactive
15,COc1ccn(C)c(=O)c1C#N,inactive
16,COc1cc(C(=O)N2CC[C@@H](O)[C@@H](N)C2)cc2nc(-c3cc4ccccc4n3CC3CC3)n(C)c12,inactive
17,CO[C@H]1[C@H](O)[C@H](O[C@H]2CC[C@]3(C=O)C4CC[C@]5(C)[C@H](C6=CC(=O)OC6)CC[C@]5(O)C4CC[C@@H]3C2)O[C@@H](C)[C@@H]1O (stereo not given in full),inactive
18,CS[C@]1(CO)C(=O)N2[C@H]3C(=CC=C[C@@H]3O)C[C@@]2(SC)C(=O)N1C,inactive
19,CN1C[C@@H]2CN(c3ccc(-c4ccccc4)nn3)C[C@@H]2C1,inactive
20,COC1CC(OC2CCC3(C=O)C(CCC4C3CCC3(C)C(C5=CC(=O)OC5)CCC43O)C2)OC(C)C1O (stereo not given),inactive

row,Compound,Potency
1,Oc1ccc2c3c1O[C@H]1c4[nH]c5c(N=C=S)cccc5c4C[C@@]4(O)[C@@H](C2)N(CC2CC2)CC[C@]314,inactive
2,CC1=CC2/C=C(\C)CCC(O)C(O)C(O)CC(=O)C23C(=O)NC(CC(C)C)C3C1C (stereo not given),inactive
3,C[C@H]1CCC/C=C/C2C[C@H](O)C[C@H]2[C@H](O)/C=C/C(=O)O1 (stereo not given in full),inactive
4,COC1CC(O[C@H]2CC[C@]3(C)C4CC[C@]5(C)[C@@H](C6=CC(=O)OC6)[C@@H](OC(C)=O)C[C@]5(O)C4CC[C@@H]3C2)OC(C)C1O (stereo not given in full),inactive
5,C[C@H]1O[C@@H](n2cnc3c(N)ncnc32)C[C@@H]1O,inactive
6,CC(=O)NCCCOc1ccc(C(=O)N2CCC(N3C(=O)CCc4ccccc43)CC2)cc1,inactive
7,CCC1(O)CCC2C3CCC4=CC(=O)CCC4C3CCC21CC (stereo not given),inactive
8,CN1Cc2c(ccc3c2OCO3)[C@@H]2[C@H]1c1cc3c(cc1C[C@@H]2O)OCO3,inactive
9,CC1(C)C(=O)N(c2ccc(C#N)c(C(F)(F)F)c2)C(=S)N1c1ccc(C(N)=O)c(F)c1,inactive
10,N#Cc1ccc([C@H]2CCCC[C@H]2O)cc1C(F)(F)F,inactive
11,N#Cc1ccccc1-c1cc(-c2ccccn2)cn(-c2ccccc2)c1=O,inactive
12,C[C@@]1(CO)[C@H](O)CC[C@@]2(C)[C@H]1CC[C@H]1C[C@@H]3C[C@@]12CC[C@]3(O)CO,inactive
13,C=C1[C@@H](C)C2[C@H](Cc3ccccc3)NC(=O)[C@@]23C(/C=C/C[C@H](C)C[C@@](C)(O)/C=C/[C@@H]3OC(C)=O)[C@@H]1O (stereo not given in full),inactive
14,CC(=O)OC[C@]12C[C@H](O)C(C)=C[C@H]1O[C@@H]1[C@H](O)[C@@H](OC(C)=O)[C@@]2(C)[C@]12CO2,inactive
15,COc1ccc(CCNCc2ccc(OC)c3ccccc23)cc1,inactive
16,O=C1CN=C(c2ccccc2Cl)c2cc(Br)ccc2N1,inactive
17,COc1ccc(CC2C(=O)NC(C)C(=O)N(C)C3Cc4ccc(cc4)Oc4cc(ccc4OC4OC(CO)C(O)C(O)C4O)CC(C(=O)NC(C)C(=O)NC(CCC(=O)O)C(=O)N2C)N(C)C3=O)cc1 (stereo not given),inactive
18,COc1cc(O)c2c(c1)CCC[C@@H](O)[C@H](O)C(=O)/C=C\C[C@H](C)OC2=O,inactive
19,COC1CC(O[C@H]2CC[C@]3(C=O)C4CC[C@]5(C)[C@@H](C6=CC(=O)OC6)CC[C@]5(O)[C@@H]4CC[C@@H]3C2)OC(C)C1O[C@@H]1O[C@H](CO)[C@@H](O[C@@H]2O[C@H](CO)[C@@H](O)[C@H](O)[C@H]2O)[C@H](O)[C@H]1O (stereo not given in full),inactive
20,C[C@H]1O[C@@H](O[C@H]2CC[C@]3(C=O)C4CC[C@]5(C)[C@@H](C6=CC(=O)OC6)CC[C@]5(O)[C@@H]4CC[C@]3(O)C2)C[C@@H](O)[C@@H]1O (stereo not given in full),inactive
